{
  "source": "ChEMBL document CHEMBL4513216",
  "about": "“Probing the Open Global Health Chemical Diversity Library for Multistage-Active Starting Points for Next-Generation Antimalarials” (ACS Infect Dis, 2020)",
  "note": "Screen size: about 68,000 compounds; about 2,700 (4%) showed an effect of 50% or more. This excerpt belongs to a sample that is enriched for strong results.",
  "data": [
    {"system": "Plasmodium berghei", "experiment": "Screen against P. berghei liver stage (PbLuc), transformed with Luciferase, at 2uM", "format": "functional, HepG2", "settings": "tested at 2 uM", "units": {"INHIBITION": "%"}, "values": [
      {"smiles": "Cc1nnc(SCC(=O)c2cc3c(cc2Cl)NC(=O)C3)s1", "INHIBITION": -21.29},
      {"smiles": "CN(CC(C)(CO)CO)C(=O)Nc1cc(Cl)cc(Cl)c1", "INHIBITION": -1.72},
      {"smiles": "COCCN1C(=O)CCC12CCC(NCc1nccs1)CC2", "note": "(stereo not drawn)", "INHIBITION": 75.66},
      {"smiles": "Cc1cc(CN(C)C(=O)CN2CC3(CCNCC3)OC2=O)n(C)n1", "INHIBITION": 24.12},
      {"smiles": "CCNC(=O)c1cnc(Cc2ccc(F)cc2)s1", "INHIBITION": 6.55},
      {"smiles": "Cc1nc(C(C)C)ncc1C(=O)N1CCc2c(nc(N(C)C)[nH]c2=O)C1", "INHIBITION": 55.36},
      {"smiles": "Cc1ccsc1C(O)CNC(=O)Cc1ccc(F)cc1", "note": "(stereo not drawn)", "INHIBITION": 33.35},
      {"smiles": "CN1CCCC(CCC(=O)NCCc2nnc(N)s2)C1", "note": "(stereo not drawn)", "INHIBITION": 49.25},
      {"smiles": "CCN1CCN(C(=O)CCc2c(C)noc2Cl)CC1", "INHIBITION": -61.5},
      {"smiles": "CCc1ccc2c(c1)C(CCNC(=O)Cc1ccc(F)cc1)C(=O)N2", "note": "(stereo not drawn)", "INHIBITION": 33.22},
      {"smiles": "CCc1cc(NCc2cccnc2N2CCCCC2)n2ncnc2n1", "INHIBITION": 64.9},
      {"smiles": "Cc1cc(C(=O)N2C[C@H](C(C)C)[C@@H](N(C)C)C2)cs1", "INHIBITION": 68.66},
      {"smiles": "CCc1ccc(O)c(C(=O)N2CCN(CC(=O)N(CC)CC)CC2)c1", "INHIBITION": -19.78},
      {"smiles": "COc1cc(N2CCC3(CCCN3Cc3cnn(C)c3)CC2)ncn1", "INHIBITION": 30.09},
      {"smiles": "O=C(NC[C@H]1OC[C@@H](NC(=O)c2ccccc2)[C@@H]1O)c1ccncc1", "INHIBITION": 25.94},
      {"smiles": "O=C(OC1CCC1)c1ncccc1OCC(F)(F)F", "INHIBITION": 21.72},
      {"smiles": "c1ccc(Cc2cccc(C3CCCN3C3CCOCC3)n2)cc1", "note": "(stereo not drawn)", "INHIBITION": 44.16},
      {"smiles": "CN(C)S(=O)(=O)N1C[C@H]2CC[C@@H](C1)N(Cc1ccc3nsnc3c1)C2", "INHIBITION": 22.22},
      {"smiles": "NC(=O)CN1CCC(C(=O)NCCc2nc(-c3ccccc3)cs2)CC1", "INHIBITION": -13.72},
      {"smiles": "CCOC(=O)N1CCN(C(=O)C2Cc3ccccc3CN2C)CC1", "note": "(stereo not drawn)", "INHIBITION": -55.24},
      {"smiles": "COc1ccc(C(=O)N2CCN(c3cc(CCN)nc(C)n3)CC2)cc1", "INHIBITION": -10.41},
      {"smiles": "COc1cc(N2C[C@@H](C)[C@](O)(C3CC3)C2)ncn1", "INHIBITION": 18.38},
      {"smiles": "COc1cc2c(cc1-c1nc3c(cnn3C(C)C(C)C)[nH]1)OCO2", "note": "(stereo not drawn)", "INHIBITION": 7.67},
      {"smiles": "COCCN1C(=O)[C@@H]2CC[C@H]1CN(Cc1nnc(C3CC3)o1)C2", "INHIBITION": 29.18},
      {"smiles": "Cn1cc(N2CCC3(CCN(C(=O)[C@H]4CCCO4)C3)C2=O)cn1", "note": "(stereo partly drawn)", "INHIBITION": -28.81},
      {"smiles": "c1cncc(C2COC3(CCN(Cc4ccsc4)CC3)C2)c1", "note": "(stereo not drawn)", "INHIBITION": 32.85},
      {"smiles": "O=C(c1cscn1)N1CCN2C[C@H](OCc3cccnc3)C[C@H]2C1", "INHIBITION": 50.12},
      {"smiles": "CC(NC(=O)c1ccoc1)C(=O)N(C)Cc1ccsc1", "note": "(stereo not drawn)", "INHIBITION": -56.89},
      {"smiles": "Cc1cccc(COC[C@@H]2CC[C@H]3[C@H](CCN3Cc3ccco3)O2)n1", "INHIBITION": 2.39},
      {"smiles": "COCC(C)(O)CNC(=O)c1cc(-c2cc(OC)ccc2OC)nn1C", "note": "(stereo not drawn)", "INHIBITION": 10.91},
      {"smiles": "COc1cc(OC)cc(C(=O)NCc2nn(C)c3c2COCC3)c1", "INHIBITION": -63.73},
      {"smiles": "Cc1nc(C)c(-c2ccn(CC(=O)Nc3cnn(C)n3)n2)s1", "INHIBITION": 8.05},
      {"smiles": "NC(=O)CSCCC(=O)NCC1CC1", "INHIBITION": 37.87},
      {"smiles": "COc1ccnc(N2CCN(C(=O)c3cscn3)CC2)n1", "INHIBITION": 50.98},
      {"smiles": "Cc1nc(N[C@H]2COC[C@@H]2N2CCCCC2)c2c(C)nn(C)c2n1", "INHIBITION": -11.88},
      {"smiles": "COc1cccc(CN2CCc3nc(C(=O)NCC(C)C)sc3CC2)c1", "INHIBITION": -4.19},
      {"smiles": "CN1CCC(c2cccc(-c3cccc(C(=O)O)c3)n2)CC1", "INHIBITION": -14.73},
      {"smiles": "CC(=O)N1CC2(CCCN2Cc2ccc(Cl)cc2)Cc2ccccc21", "note": "(stereo not drawn)", "INHIBITION": 6.9},
      {"smiles": "Cc1ccc(N2CCN(C(=O)CCc3n[nH]c(C)n3)CC2=O)cc1", "INHIBITION": 19.75},
      {"smiles": "Cc1nc(CNC(=O)NCCc2ccc(N(C)C)cc2)cs1", "INHIBITION": 12.88},
      {"smiles": "CN(C)Cc1cnc2n1CCN(C(=O)Cc1cccc(F)c1)CC2", "INHIBITION": 54.82},
      {"smiles": "CCN1C[C@@H]2[C@@H](OC)CCN(S(=O)(=O)c3ccccc3F)[C@@H]2C1", "INHIBITION": -22.38},
      {"smiles": "Cc1ccc(CN2C[C@H](N3CCOCC3)[C@@H]3OCCC[C@@H]32)o1", "INHIBITION": 63.23},
      {"smiles": "Cc1cccc(-c2nc(CN3CCc4c(ncn4C)C3)no2)c1", "INHIBITION": 14.82},
      {"smiles": "CNC(=O)CN1CC[C@H]2CN(C(=O)c3ccc(C)nc3)C[C@H]2C1", "INHIBITION": 40.83},
      {"smiles": "CCCN(CCOC)C(=O)c1cc(Cn2c(C)nc3ccccc32)[nH]n1", "INHIBITION": -8.53},
      {"smiles": "CCS(=O)(=O)N1CCC(c2nnc(C(F)(F)F)o2)CC1", "INHIBITION": 14.97},
      {"smiles": "CC(C)c1ccc(-n2cc(O)c(C(=O)N3CCC(C(N)=O)CC3)n2)cc1", "INHIBITION": -40.06},
      {"smiles": "O=C(CCC1CCCC1)N1CCC(c2cc3ncccc3c(O)n2)CC1", "INHIBITION": 22.39},
      {"smiles": "CC(C)C(=O)N1CC[C@H]2N(C)CC[C@@]2(C(=O)N2CCOCC2)CC1", "INHIBITION": 35.34},
      {"smiles": "CC(C(=O)NCc1ccc(N2CCNC(=O)C2)cc1)c1cccs1", "note": "(stereo not drawn)", "INHIBITION": -25.44},
      {"smiles": "O=c1[nH]c(-c2cccnc2)nc2c1CCN(S(=O)(=O)N1CCCC1)C2", "INHIBITION": -15.3},
      {"smiles": "CN(C)C(=O)C1CCC2(CCN(Cc3cnn(C)c3)CC2)C1", "note": "(stereo not drawn)", "INHIBITION": 9.65},
      {"smiles": "COc1cc(C(=O)N2CCCS2(=O)=O)ccc1OC(C)C", "INHIBITION": 21.12},
      {"smiles": "Cc1cccc(CN2C[C@@H]3CN(C(=O)c4ccsc4)C[C@@H]3C2=O)n1", "INHIBITION": -23.78},
      {"smiles": "Cc1cccc(Cn2cc(C)c(N)n2)c1", "INHIBITION": 62.99},
      {"smiles": "Cc1nn(C)c(Oc2ccc(Cl)cc2)c1CN1CCOC(CN)C1", "note": "(stereo not drawn)", "INHIBITION": 48.21},
      {"smiles": "CCOC(=O)NC(CNC(=O)c1ncccn1)CC(C)C", "note": "(stereo not drawn)", "INHIBITION": 2.41},
      {"smiles": "Cc1ccc(CN(CCCn2ccnc2)Cc2c(F)cccc2F)s1", "INHIBITION": 36.26},
      {"smiles": "COc1cc(N2CCC(c3nccn3Cc3cccnc3)CC2)ncn1", "INHIBITION": 5.82},
      {"smiles": "O=C(C1CN(c2ncc(F)cn2)CC12CCOCC2)N1CC=CC1", "note": "(stereo not drawn)", "INHIBITION": -78.69},
      {"smiles": "CN1CCOC(CNC(=O)COc2ccc(F)cc2F)C1", "note": "(stereo not drawn)", "INHIBITION": -7.88},
      {"smiles": "O=C(NC[C@H]1C[C@@H]2CN(C(=O)c3ccno3)C[C@@H]2O1)C1CCC1", "INHIBITION": 55.52},
      {"smiles": "Cc1cc(CN(C)C2CCCN(Cc3noc(C4CC4)n3)C2)no1", "note": "(stereo not drawn)", "INHIBITION": 28.65},
      {"smiles": "Cc1ccc(CNc2cnn(CC(F)F)c2)cc1C", "INHIBITION": 55.43},
      {"smiles": "Cc1ccc(Cl)cc1NC(=O)C1CSc2ncc(C)c(=O)n2C1", "note": "(stereo not drawn)", "INHIBITION": 61.06},
      {"smiles": "Cc1cc(C(=O)NC(CC(C)C)C(=O)Nc2cc[nH]n2)c(C)o1", "note": "(stereo not drawn)", "INHIBITION": -36.72},
      {"smiles": "NC(=O)c1ccc(-c2nc3c(c(=O)[nH]2)CCNC3)cc1", "INHIBITION": 41.78}
    ]}
  ]
}
